Assay [1] deals with Cytochrome P450 3A4 (Homo sapiens) (UniProt P08684). As to the kind of experiment: qHTS Assay for Inhibitors and Substrates of Cytochrome P450 3A4 (AID 884). Note: series mostly up to about 57 µM; % is set by controls: 0 for no effect and ±100 for the full control effect; nearly all actives have a fitted effect of over 50% in size. The essentials: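 20 nM human CYP3A4 with 25 uM Luciferin-PPXE (at KM) in 200 mM KPO4, preincubated 10 min with compound; NADPH regeneration started a 60 min RT reaction. Luciferin detected by luminescence, normalized to 57 uM ketoconazole as full inhibition.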
Sequence of Cytochrome P450 3A4 (Homo sapiens) (P08684 whole entry, looked up): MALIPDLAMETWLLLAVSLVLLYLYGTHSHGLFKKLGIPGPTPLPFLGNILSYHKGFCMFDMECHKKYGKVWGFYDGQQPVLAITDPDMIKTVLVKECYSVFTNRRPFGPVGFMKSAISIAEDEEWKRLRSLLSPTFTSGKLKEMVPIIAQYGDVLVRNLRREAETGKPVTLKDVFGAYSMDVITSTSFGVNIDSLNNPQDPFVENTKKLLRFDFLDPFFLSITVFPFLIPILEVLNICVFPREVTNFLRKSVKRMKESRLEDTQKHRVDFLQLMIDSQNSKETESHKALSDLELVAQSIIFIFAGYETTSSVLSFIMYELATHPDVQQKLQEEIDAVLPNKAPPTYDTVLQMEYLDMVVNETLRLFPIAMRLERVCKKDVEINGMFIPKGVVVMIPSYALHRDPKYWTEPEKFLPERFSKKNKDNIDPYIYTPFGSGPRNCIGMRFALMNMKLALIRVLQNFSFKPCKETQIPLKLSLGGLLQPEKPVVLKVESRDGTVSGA

The nature of assay [2]: MultiTox-Fluor Cytotoxicity Assay - LYMP1-001 - Live Cells (AID 947).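 Note: 0% = DMSO only and full inhibition = tetraoctylammonium bromide control.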
Assay [3] can be described thus: Cell Viability - LYMP2-004 (AID 966).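 Note: plate controls were DMSO only for no effect and tetraoctylammonium bromide control for full effect; nearly all actives have a fitted effect of over 65% in size.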 An outline of the steps:
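Acute toxicity is scored as a concentration-dependent drop in intracellular ATP, quantified by luciferase luminescence, in human lymphoblastoid cells exposed to compound for 24 hr. AC50 derives from Hill-equation modelling.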

Assay [4] in a line: Cell Viability - LYMP2-009 (AID 968).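 Note: series mostly up to about 92 µM; cells exposed to compound for 24 h at 37 °C; 0% = DMSO alone and the full-kill end = tetraoctylammonium bromide at 92 µM; nearly all actives have a fitted effect of over 55% in size.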
A short description of assay [5]: Cell Viability - LYMP2-010 (AID 981).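 Note: cells exposed to compound for 24 hours at 37 °C; % is set by controls: 0 for no effect and ±100 for the full control effect; nearly all actives have a fitted effect of over 55% in size.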 The essentials:
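Acute toxicity is scored as a concentration-dependent loss of cellular ATP in human lymphoblastoid cells after 24 hr compound exposure in complete medium. Tetraoctylammonium bromide is the positive control.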

Assay [6] is described as follows: Cell Viability - LYMP2-012 (AID 982).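 Note: cellular ATP by luciferase luminescence where a drop means cytotoxicity; cells exposed to compound for one day before reading; 0% = DMSO only and full loss = 92 µM tetraoctylammonium bromide; nearly all actives have a fitted effect of over 55% in size.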
The target of assay [7] is Estrogen receptor (Homo sapiens) (UniProt P03372). The experiment in a line: qHTS assay for small molecule antagonists of estrogen receptor alpha signaling (AID 588513; active = well fitted curve in the direction sought with a large enough effect in the signal ratio, with a control signal flat, not every such curve was filed as active; the % refers to the signal ratio; note: % is set by controls: 0 for no effect and ±100 for the full control effect). The essentials: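 Fluorescence from CCF4 substrate after 2 h at room temperature gave reporter activity; cells had been exposed to compound and 0.5nM 17-beta-estradiol for 18 h at 37 C. Hill-equation fitting yielded IC50 and maximal response.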
Sequence of Estrogen receptor (Homo sapiens) (P03372 whole entry, looked up): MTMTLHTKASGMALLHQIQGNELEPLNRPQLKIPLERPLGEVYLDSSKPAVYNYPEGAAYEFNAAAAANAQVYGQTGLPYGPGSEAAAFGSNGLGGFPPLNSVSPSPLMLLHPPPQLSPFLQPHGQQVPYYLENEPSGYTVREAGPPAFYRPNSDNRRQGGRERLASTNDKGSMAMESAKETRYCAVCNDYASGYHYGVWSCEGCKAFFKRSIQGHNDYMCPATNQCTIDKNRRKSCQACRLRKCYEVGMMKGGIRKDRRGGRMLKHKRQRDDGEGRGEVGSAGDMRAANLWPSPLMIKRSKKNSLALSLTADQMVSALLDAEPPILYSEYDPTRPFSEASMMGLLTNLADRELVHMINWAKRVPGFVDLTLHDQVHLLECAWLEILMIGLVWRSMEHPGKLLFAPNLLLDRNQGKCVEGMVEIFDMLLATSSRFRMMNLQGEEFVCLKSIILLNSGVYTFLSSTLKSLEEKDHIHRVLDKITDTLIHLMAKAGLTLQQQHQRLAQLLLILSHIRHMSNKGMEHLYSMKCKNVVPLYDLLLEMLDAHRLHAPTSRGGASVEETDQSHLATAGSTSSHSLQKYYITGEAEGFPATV
Background: In qHTS, concentration-response curves come from the screen itself.

Assay [8] has the same target. The experiment in a line: qHTS assay for small molecule agonists of estrogen receptor alpha signaling (AID 588514; calls by dose curve; note: nearly all actives have a fitted effect of over 70% in size; note: potency is the fitted concentration of half-maximal effect;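 for activation: 0% = vehicle only and 100% = reference agonist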). The essentials: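 Reporter-gene assay. […] controls beta-lactamase in HEK 293 GripTite cells; after 18 hrs with compound, CCF4 substrate is added for 2 hrs and fluorescence is read.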
Assay [9] deals with Peroxisome proliferator-activated receptor gamma (Homo sapiens) (UniProt P37231). The experiment in a line: qHTS assay for small molecule agonists of peroxisome proliferator-activated receptor gamma signaling (AID 588536; active = well fitted curve in the direction sought with a large enough effect in the signal ratio, with a control signal flat, not every such curve was filed as active; the % refers to the signal ratio;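 note: 0% = DMSO basal wells and 100% = rosiglitazone at 2 µM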). The essentials: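 HEK293 UAS-bla reporter line, 1% charcoal/dextran FBS; titration, 16 h, 37 C; CCF4 loading 2 h RT; fluorescence 460/530 nm. Normalized to rosiglitazone 2 uM = 100%, DMSO = 0%.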
Sequence of Peroxisome proliferator-activated receptor gamma (Homo sapiens) (P37231 whole entry, looked up): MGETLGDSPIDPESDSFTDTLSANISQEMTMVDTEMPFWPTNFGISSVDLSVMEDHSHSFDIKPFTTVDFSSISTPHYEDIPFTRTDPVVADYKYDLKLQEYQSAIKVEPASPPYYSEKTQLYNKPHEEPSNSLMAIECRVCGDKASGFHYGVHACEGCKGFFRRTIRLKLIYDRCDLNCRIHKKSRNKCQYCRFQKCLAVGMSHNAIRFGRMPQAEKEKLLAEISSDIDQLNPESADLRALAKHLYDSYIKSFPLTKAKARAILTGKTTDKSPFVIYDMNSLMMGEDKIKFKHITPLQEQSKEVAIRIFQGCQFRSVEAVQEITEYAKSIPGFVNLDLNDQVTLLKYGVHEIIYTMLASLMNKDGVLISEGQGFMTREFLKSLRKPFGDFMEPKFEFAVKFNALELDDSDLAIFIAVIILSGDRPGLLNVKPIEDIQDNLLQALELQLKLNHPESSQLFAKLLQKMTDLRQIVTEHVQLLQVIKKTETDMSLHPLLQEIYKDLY

The target of assay [10] is Thyroid hormone receptor beta (Homo sapiens) (UniProt P10828). The experiment in a line: qHTS assay for small molecule agonists of thyroid hormone receptor beta signaling (AID 588545; calls by dose curve). The essentials: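 Agonist-mode beta-lactamase reporter assay, HEK 293 cells, 2% charcoal/dextran FBS; cells plated 4 hrs, compound 18 hrs at 37 C, CCF4 2 hrs RT. Normalized to 10 nM T3 (100%) and DMSO (0%); Hill fit gives EC50, efficacy.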
Sequence of Thyroid hormone receptor beta (Homo sapiens) (P10828 whole entry, looked up): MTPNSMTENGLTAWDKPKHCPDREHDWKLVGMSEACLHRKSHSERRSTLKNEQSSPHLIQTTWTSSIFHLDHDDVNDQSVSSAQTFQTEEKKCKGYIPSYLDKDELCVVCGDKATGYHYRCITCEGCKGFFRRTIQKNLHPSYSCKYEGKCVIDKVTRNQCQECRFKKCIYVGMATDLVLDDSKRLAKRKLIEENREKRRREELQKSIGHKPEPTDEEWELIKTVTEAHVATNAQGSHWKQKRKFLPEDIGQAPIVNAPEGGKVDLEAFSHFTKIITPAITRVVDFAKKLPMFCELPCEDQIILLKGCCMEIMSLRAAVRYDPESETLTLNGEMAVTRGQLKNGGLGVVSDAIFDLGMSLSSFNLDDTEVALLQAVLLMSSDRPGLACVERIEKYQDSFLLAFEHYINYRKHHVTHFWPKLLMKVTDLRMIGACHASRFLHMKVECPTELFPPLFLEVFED

Assay [11] has the same target. The experiment in a line: qHTS assay for small molecule antagonists of thyroid hormone receptor beta signaling (AID 588547; active = well fitted inhibition curve with a large enough effect in the signal ratio, with a control signal flat, not every such curve was filed as active; the % refers to the signal ratio;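 note: cells stimulated with 0.4 nM T3 agonist during compound exposure; series mostly up to about 77 µM; % is set by controls: 0 for no effect and ±100 for the full control effect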). Conditions: TR-UAS-bla HEK293, beta-lactamase ratio, antagonist mode, 18 h. The essentials:
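TR-UAS-bla GripTite HEK293 cells in 2% charcoal/dextran FBS medium; compounds 0.59 nM to 92 uM with T3 at 0.4nM final, 18 h at 37 C. Beta-lactamase read by CCF4 fluorescence (460/530 nm); Hill fits gave IC50 and efficacy.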

For assay [12], the target named is Voltage-gated inwardly rectifying potassium channel KCNH2 (Homo sapiens) (UniProt Q12809). As to the kind of experiment: qHTS Assay for Small Molecule Inhibitors of the Human hERG Channel Activity (AID 588834).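 Note: top concentration of the series differs between compounds; % is set by controls: 0 for no effect and ±100 for the full control effect; lower thallium flux fluorescence means stronger hERG block; nearly all actives have a fitted effect of over 50% in size.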 An outline of the steps: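 hERG-BacMam U2OS, 2000 cells/well; 0.7X FluxOR loading 1 hr RT dark; cpd ~10 min 37 °C; stim buffer; FDSS fluorescence 2 min @ 1 s; AC50 Hill fit.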
Sequence of Voltage-gated inwardly rectifying potassium channel KCNH2 (Homo sapiens) (Q12809 whole entry, looked up): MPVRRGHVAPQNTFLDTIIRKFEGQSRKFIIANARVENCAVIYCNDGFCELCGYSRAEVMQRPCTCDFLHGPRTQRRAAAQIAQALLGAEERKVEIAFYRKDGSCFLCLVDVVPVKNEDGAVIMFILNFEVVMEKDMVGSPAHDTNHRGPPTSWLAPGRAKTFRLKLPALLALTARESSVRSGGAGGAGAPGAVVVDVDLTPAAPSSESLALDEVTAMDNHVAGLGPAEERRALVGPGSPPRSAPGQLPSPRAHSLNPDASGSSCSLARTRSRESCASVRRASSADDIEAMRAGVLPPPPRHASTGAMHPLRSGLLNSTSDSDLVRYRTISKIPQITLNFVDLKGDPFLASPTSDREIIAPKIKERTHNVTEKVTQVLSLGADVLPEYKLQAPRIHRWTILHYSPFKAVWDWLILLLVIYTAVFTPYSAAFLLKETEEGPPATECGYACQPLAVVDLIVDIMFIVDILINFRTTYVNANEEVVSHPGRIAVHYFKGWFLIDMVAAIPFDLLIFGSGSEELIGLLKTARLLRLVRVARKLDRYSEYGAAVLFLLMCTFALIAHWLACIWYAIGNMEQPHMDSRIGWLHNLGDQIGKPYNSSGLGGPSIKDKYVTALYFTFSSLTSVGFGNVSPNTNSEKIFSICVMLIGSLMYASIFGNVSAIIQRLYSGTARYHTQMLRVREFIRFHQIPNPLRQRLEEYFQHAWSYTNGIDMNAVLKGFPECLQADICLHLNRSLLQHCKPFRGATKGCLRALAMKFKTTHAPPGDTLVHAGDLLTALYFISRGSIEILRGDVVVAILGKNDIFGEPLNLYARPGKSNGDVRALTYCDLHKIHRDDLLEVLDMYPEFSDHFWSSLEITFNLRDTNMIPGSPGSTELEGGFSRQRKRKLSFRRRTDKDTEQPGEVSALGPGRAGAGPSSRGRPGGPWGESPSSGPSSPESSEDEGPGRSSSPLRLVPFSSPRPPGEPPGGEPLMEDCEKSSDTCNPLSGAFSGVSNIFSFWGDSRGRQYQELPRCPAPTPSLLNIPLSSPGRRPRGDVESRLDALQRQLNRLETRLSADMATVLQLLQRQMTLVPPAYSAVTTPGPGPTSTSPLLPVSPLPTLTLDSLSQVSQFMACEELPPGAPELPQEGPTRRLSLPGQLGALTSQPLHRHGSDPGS

A short description of assay [13]: qHTS assay for small molecule activators of the p53 signaling pathway (AID 651743; active = well fitted activation curve with a large enough effect in the signal ratio, not every such curve was filed as active; the % refers to the signal ratio; note: series mostly up to about 92 µM; % of control where 0% means no effect). Conditions: HCT-116 p53RE-bla, beta-lactamase FRET ratio, 16 h; activation: hits give high values. An outline of the steps:
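HCT-116 p53RE-bla, 4,000 cells/well; 5 h settle; cpd/DMSO 16 h, 37 C; LiveBLAzer B/G 2 h RT; fluorescence intensity.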

Assay [14] addresses Nuclear receptor ROR-gamma (Homo sapiens) (UniProt P51449). As to the kind of experiment: qHTS assay for small molecule antagonists of the retinoid-related orphan receptor gamma (ROR-gamma) signaling pathway (AID 651802). Note: series mostly up to about 92 µM; % is set by controls: 0 for no effect and ±100 for the full control effect; nearly all actives have a fitted effect of over 60% in size. An outline of the steps: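 Antagonism is scored as a fall in luminescence from a RORE-luciferase reporter in CHO cells expressing ROR under a TET-inducible promoter, measured 16hr after doxycycline induction in the presence of compound.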

The nature of assay [15]: qHTS assay for small molecule antagonists of the retinoid-related orphan receptor gamma (ROR-gamma) signaling pathway - cell viability counter screen (AID 720652; active = well fitted curve in the direction sought with a large enough effect in the repeat runs; an effect the other way counts as inactive or inconclusive;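 note: series mostly up to about 92 µM; compound exposure lasted 16 hr before ATP read; % is set by controls: 0 for no effect and ±100 for the full control effect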). An outline of the steps: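 Cytotoxicity is quantified via intracellular ATP (CellTiter-Glo luminescence) in doxycycline-induced CHO ROR response element-luciferase reporter cells treated with compound for 16 hr at 37 C, 5% CO2.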

Assay [16] concerns the target Nuclear receptor subfamily 1 group I member 2 (Rattus norvegicus) (UniProt Q9R1A7). As to the kind of experiment: qHTS assay for small molecule activators of the rat pregnane X receptor (rPXR) signaling pathway (AID 651751; call rule not given here; note: 0% is about no effect). Conditions: rPXR reporter cells, luciferase (One-Glo), 24 h.
The nature of assay [17]: qHTS assay for small molecule activators of the human pregnane X receptor (PXR) signaling pathway (AID 720659; call rule not given here; note: 0% is about no effect).
Assay [18] concerns the target Glucocorticoid receptor (Homo sapiens) (UniProt P04150). As to the kind of experiment: qHTS assay for small molecule agonists of glucocorticoid receptor signaling (AID 588532; active = well fitted curve in the direction sought with a large enough effect in the signal ratio, with a control signal flat; the % refers to the signal ratio;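 note: 100% = dexamethasone at 0.1 µM and 0% = DMSO only wells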). The conditions noted are these: HeLa MMTV-bla, beta-lactamase ratio, agonist, 18 h; hits give high values; percent of dexamethasone control, DMSO zero. An outline of the steps: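 MMTV-bla HeLa beta-lactamase reporter cells in 1% charcoal/dextran FBS medium, compounds up to 92 uM for 18 h at 37 C, CCF4 readout; normalized to 0.1 uM dexamethasone (100%), EC50 and efficacy from Hill fits.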

The target is the same in assay [19]. The experiment in a line: qHTS assay for small molecule antagonists of glucocorticoid receptor signaling (AID 588533; active = well fitted inhibition curve with a large enough effect in the signal ratio, with a control signal flat, not every such curve was filed as active; the % refers to the signal ratio;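 note: cells stimulated with 2 nM dexamethasone as agonist; % is set by controls: 0 for no effect and ±100 for the full control effect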). The essentials:
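Antagonist-mode qHTS: compound titrations added to GRE-bla HeLa cells, then dexamethasone 2 nM final; 18 h, 37 C. CCF4 FRET fluorescence normalized to dexamethasone and DMSO; IC50 from Hill fit.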

Assay [20] has as its target Peroxisome proliferator-activated receptor delta (Homo sapiens) (UniProt Q03181). The experiment in a line: qHTS assay for small molecule agonists of peroxisome proliferator-activated receptor delta signaling (AID 588534; calls by dose curve;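 note: 0% = DMSO basal wells and 100% = positive control agonist at 10 µM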). The essentials:
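Reporter cells were plated and held 5 hrs at 37 C before compounds were added. After 18 hrs at 37 C, CCF4 dye was loaded for 2 hrs at RT and fluorescence measured.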

Several values for one entry are separate records, joined by “and”; a condition that tells them apart may be missing. Equal entries are not always repeated. Values without a mark were called inactive. Results filed as inconclusive are left out. Activity calls are given as the source filed them. Unless noted, calls come from the whole dose curve; as a rule, active = well fitted curve in the direction sought with a large enough effect; inconclusive = small, poorly fitted or top-dose-only effect, or another doubt; inactive = no such curve, though single readings can be large; an effect the other way counts as inactive or inconclusive.

Sequence of Nuclear receptor subfamily 1 group I member 2 (Rattus norvegicus) (Q9R1A7 whole entry, looked up): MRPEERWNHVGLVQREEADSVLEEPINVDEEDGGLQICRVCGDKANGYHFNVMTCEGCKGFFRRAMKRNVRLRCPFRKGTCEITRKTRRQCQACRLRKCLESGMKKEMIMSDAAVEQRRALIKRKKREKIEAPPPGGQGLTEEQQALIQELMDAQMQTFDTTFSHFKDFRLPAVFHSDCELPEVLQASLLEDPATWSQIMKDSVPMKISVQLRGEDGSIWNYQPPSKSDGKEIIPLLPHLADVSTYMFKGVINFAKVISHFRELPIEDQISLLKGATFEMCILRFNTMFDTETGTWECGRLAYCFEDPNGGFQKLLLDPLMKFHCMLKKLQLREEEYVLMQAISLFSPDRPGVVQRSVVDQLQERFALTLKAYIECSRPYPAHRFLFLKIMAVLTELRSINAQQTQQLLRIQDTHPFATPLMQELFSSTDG
Sequence of Nuclear receptor ROR-gamma (Homo sapiens) (P51449 whole entry, looked up): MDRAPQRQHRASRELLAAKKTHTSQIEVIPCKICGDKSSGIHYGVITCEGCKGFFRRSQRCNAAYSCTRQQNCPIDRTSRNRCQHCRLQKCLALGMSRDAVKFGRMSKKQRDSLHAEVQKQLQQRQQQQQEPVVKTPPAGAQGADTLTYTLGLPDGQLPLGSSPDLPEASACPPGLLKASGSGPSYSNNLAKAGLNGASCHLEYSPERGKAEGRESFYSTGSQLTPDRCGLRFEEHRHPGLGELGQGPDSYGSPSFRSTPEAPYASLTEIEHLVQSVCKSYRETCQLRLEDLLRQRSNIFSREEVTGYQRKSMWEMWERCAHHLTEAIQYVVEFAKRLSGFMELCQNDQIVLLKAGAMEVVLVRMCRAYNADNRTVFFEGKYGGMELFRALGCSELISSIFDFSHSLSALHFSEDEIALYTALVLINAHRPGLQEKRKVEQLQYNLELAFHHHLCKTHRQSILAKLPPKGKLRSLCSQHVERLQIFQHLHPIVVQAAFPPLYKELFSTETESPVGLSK
Sequence of Peroxisome proliferator-activated receptor delta (Homo sapiens) (Q03181 whole entry, looked up): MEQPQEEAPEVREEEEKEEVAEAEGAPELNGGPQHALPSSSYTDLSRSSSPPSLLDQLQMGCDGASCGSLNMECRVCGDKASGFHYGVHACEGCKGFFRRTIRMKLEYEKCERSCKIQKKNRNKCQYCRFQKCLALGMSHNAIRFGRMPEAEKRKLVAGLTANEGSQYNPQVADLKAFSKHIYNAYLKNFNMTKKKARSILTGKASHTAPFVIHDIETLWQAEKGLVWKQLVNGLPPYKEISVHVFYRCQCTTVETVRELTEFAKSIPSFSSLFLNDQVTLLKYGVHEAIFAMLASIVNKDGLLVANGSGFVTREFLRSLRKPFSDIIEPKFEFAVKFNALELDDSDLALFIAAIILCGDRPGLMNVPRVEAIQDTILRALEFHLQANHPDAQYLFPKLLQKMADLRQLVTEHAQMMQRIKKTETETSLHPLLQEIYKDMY

For `COc1ccc(C=O)cc1OC`, the Potency result in [1], in [2], in [3], in assay [4], in assay [5] and in assay [6] was “inactive” each time. Besides, the Potency entry in assay [7], in [8], in assay [12], in assay [14] and in [15] was “inactive” throughout. In addition, the molecule was classed as inactive in assay [9], in assay [10] and in assay [17]. The activity change % (negative = inhibition) in assay [11] is 2.18% and 12.7%. In addition, the activation in [13] was -1.53% and 0.661%. Moreover, the max response in assay [16] is -2.56% and 1.92%.
Turning to `CCCC(=O)Cl`, the Potency result in [2], in [3], in assay [4], in assay [5], in [6] and in assay [7] was “inactive” throughout. In addition, the Potency result in [8], in assay [19], in assay [12], in assay [14] and in assay [15] was “inactive” each time. The activation is 7.24% in [18] and -0.024% in assay [13]. Besides, the molecule was classed as inactive in [20], in assay [9], in assay [10] and in [17]. The activity change % (negative = inhibition) in [11] is 3.8%. In assay [16], the max response is -1.41%.
For `C=CCOC(C)=O`, the Potency entry in assay [1], in assay [2], in assay [3], in assay [4], in assay [5] and in [6] was “inactive” throughout. Also, the Potency result in assay [7], in [8], in assay [19], in [12], in assay [14] and in assay [15] was “inactive” in each case. The activation in assay [18] is 10.3%; in [13], -2.44%. The molecule was called inactive in assay [9] and in assay [17]. Also, in assay [11], the activity change % (negative = inhibition) was 14.6%. For the same molecule, the max response in assay [16] was -1.67%.
For the molecule `Brc1ccccc1`, the Potency entry in [3], in [4], in assay [5], in assay [6], in assay [7] and in [8] was “inactive” throughout. Also, the Potency result in assay [19], in assay [12], in assay [14] and in [15] was “inactive” each time. The activation was -10.5% and -5.75% in assay [18]; -1.82% and -1.95% in assay [13]. Also, the call in assay [20], in assay [9], in assay [10] and in [17] was inactive. Moreover, the activity change % (negative = inhibition) in assay [11] is -13.6% and -17.2%. Further, the max response in assay [16] was 0.981% and 1.34%.
Consider `C=C(C)C(=O)OCC1CO1` (centres undefined), for which the Potency result in assay [1], in assay [2], in assay [3], in assay [4], in assay [5] and in [6] was “inactive” in each case. The Potency result in [7], in assay [8], in [19], in assay [12], in assay [14] and in assay [15] was “inactive” each time. In addition, the activation was -3.77% in [18] and -0.637% in assay [13]. For the same molecule, the molecule was called inactive in assay [20], in assay [9], in assay [10] and in assay [17]. Further, the activity change % (negative = inhibition) in assay [11] is 6.72%. The max response in assay [16] was -2.46%.
Turning to `CN=C=S`, the Potency result in [1], in [2], in [3], in [4], in assay [5] and in assay [6] was “inactive” each time. Besides, the Potency result in assay [7], in assay [12] and in assay [14] was “inactive” in each case. In addition, the Potency in assay [8] was 20 µM (active). The outcome in [20], in assay [9], in [10] and in assay [17] was inactive. Also, in assay [11], the activity change % (negative = inhibition) was -1.38% and -7.2%. Further, the activation in [13] was -0.537% and -2.4%. Further, the max response in assay [16] is 1.38% and 4.99%.

For the origin of these results see PubChem BioAssay (NCATS).
